{"source": "PubChem BioAssay (EPA / NIEHS)", "note": "Calls of active or inactive are those of the source. How the source made its calls: active means hit-call score of the fitted dose curve at least 0.9, where 1 is the maximum; inactive means score below 0.9."}
{"test": "ATG_TGFb_CIS: Attagene CIS-FACTORIAL HepG2 Assay for human Transforming Growth Factor (TGF) (AID 2282967)", "conditions": "HepG2 Attagene CIS TGFb reporter, mRNA transcription; actives raise or lower the signal", "procedure,_shortened": "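Liver HepG2 line, cis-factorial reporter panel, 24 h dosing. Quantitation: RT-PCR products labeled with 6-FAM, cut with HpaI, resolved by capillary electrophoresis; DMSO-referenced bidirectional analysis.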"}
{"smiles": "O=c1[nH]cccc1O", "outcome": "inactive"}
{"smiles": "CCC(C)CO", "note": "(stereo not given)", "outcome": "inactive"}
{"smiles": "O=C(c1ccccc1)c1ccc(O)cc1O", "outcome": "inactive"}
{"smiles": "CC(C)OC=O", "outcome": "inactive"}
{"smiles": "CCCCCCCC/C=C\\CCCCCCCC(=O)OCC(O)CO", "note": "(stereo not given)", "outcome": "inactive"}
{"smiles": "C#CC(O)CCC", "note": "(stereo not given)", "outcome": "inactive"}
{"smiles": "O=C(Cl)c1ccc(Cl)cc1Cl", "outcome": "inactive"}
{"smiles": "CCOC(OCC)OCC", "outcome": "inactive"}
{"smiles": "CCOCN(C(=O)CS(=O)(=O)O)c1c(C)cccc1CC", "outcome": "inactive"}
{"smiles": "OCC(F)(F)C(F)(F)C(F)(F)C(F)(F)C(F)(F)C(F)(F)CO", "outcome": "inactive"}
{"smiles": "C[Si](C)O[Si](C)C", "outcome": "inactive"}
{"smiles": "O=C1C=CC(=O)N1c1ccc(Cc2ccc(N3C(=O)C=CC3=O)cc2)cc1", "AC50": "41.6 µM (active)"}
{"smiles": "CC(=O)CCC(C)C", "outcome": "inactive"}
{"smiles": "COCCC(=O)OC", "outcome": "inactive"}
{"smiles": "CCCC(=O)OCC(COC(=O)CCC)OC(=O)CCC", "outcome": "inactive"}
{"smiles": "O=c1cccc[nH]1", "outcome": "inactive"}
{"smiles": "CC(C)OC(=O)COc1ccc(Cl)cc1Cl", "outcome": "inactive"}
{"smiles": "CCCCCCCCCCCCCC[P+](CCCC)(CCCC)CCCC", "outcome": "inactive"}
{"smiles": "CCN=C1C=CC(=C(c2ccc(N(CC)CC)cc2)c2ccc(N(CC)CC)cc2)c2ccccc21", "outcome": "inactive"}
{"smiles": "C=CC(=O)OCCC(F)(F)C(F)(F)C(F)(F)C(F)(F)F", "outcome": "inactive"}
{"smiles": "CO[Si](C)(CCC(F)(F)C(F)(F)C(F)(F)C(F)(F)C(F)(F)C(F)(F)F)OC", "outcome": "inactive"}
{"smiles": "CCN=c1cc2oc3cc(NCC)c(C)cc3c(-c3ccccc3C(=O)OCC)c-2cc1C", "outcome": "inactive"}
{"smiles": "CC(=O)c1ccccc1N", "outcome": "inactive"}
{"smiles": "O=C1c2c(O)ccc(Nc3ccc(CCO)cc3)c2C(=O)c2c([N+](=O)[O-])ccc(O)c21", "outcome": "inactive"}
{"smiles": "CC(C)C(=O)OCc1ccccc1", "outcome": "inactive"}
